CCHF vOTU inh – CCHFV vOTU protease inhibitors, primary screen, biochemical, Pep-AMC substrate, fluorescence; inhibition, % at 11.5 µM; 0.55% of 370,000 active; AID 651958, 2012; note: 0% = vehicle wells with enzyme and 100% = no enzyme wells
Mtb FBA inh – Mtb FBA enzyme inhibitors, primary screen, biochemical, fluorescence, strain H37Rv; Fructose-bisphosphate aldolase (Mycobacterium tuberculosis (strain ATCC 25618 / H37Rv)), …; purified M. tuberculosis FBA, fluorescence read-out; inhibition, % at 1 µM; 2.3% of 360,000 active; in the data active = inhibition above about 27%;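 note: 0% = vehicle and 100% = reference inhibitor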
GDH-TPI counter-1 – GDH-TPI coupling enzyme inhibitors, primary screen, artefact control for M. tuberculosis FBA inhibitor project, biochemical, absorbance, full deck. GDH-TPI coupled enzyme counterscreen, NADH absorbance. inhibition, % at 4.8 µM. 1.2% of 360,000 active. AID 588335, 2011;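 note: 0% = DMSO wells and 100% = wells lacking the enzyme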
RecA intein inh – Mtb RecA intein splicing inhibitors, primary screen, biochemical, fluorescence, HTS; 0.75% of 290,000 active; inhibition, % (no concentration beside the values); cell-free RecA intein splicing; in the data active = inhibition above about 30%;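 note: 0% = vehicle wells and 100% = reference inhibitor control wells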
Target sequence (P9WHJ3 whole entry, looked up): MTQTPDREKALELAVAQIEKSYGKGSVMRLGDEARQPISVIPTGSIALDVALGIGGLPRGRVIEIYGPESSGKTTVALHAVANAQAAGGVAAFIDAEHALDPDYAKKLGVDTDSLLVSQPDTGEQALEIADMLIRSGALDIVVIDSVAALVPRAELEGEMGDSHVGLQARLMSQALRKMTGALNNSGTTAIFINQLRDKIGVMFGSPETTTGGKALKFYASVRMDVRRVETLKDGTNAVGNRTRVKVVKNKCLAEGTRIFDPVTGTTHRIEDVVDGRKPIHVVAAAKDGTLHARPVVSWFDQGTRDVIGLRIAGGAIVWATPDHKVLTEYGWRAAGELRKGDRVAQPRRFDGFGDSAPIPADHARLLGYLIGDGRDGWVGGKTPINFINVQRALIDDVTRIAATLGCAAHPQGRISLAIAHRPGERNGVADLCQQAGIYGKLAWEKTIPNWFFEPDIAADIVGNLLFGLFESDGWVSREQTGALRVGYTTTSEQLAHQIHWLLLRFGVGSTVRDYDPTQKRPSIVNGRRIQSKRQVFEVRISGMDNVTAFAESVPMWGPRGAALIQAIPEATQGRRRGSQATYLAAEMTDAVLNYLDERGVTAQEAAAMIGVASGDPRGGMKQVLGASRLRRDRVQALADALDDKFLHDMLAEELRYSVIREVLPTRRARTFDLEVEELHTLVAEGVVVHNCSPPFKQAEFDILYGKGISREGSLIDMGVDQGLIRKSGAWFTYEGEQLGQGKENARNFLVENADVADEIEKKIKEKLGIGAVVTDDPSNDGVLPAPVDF
Mtb FBA confirm – M. tuberculosis aldolase blockers, biochemical, fluorescence, strain H37Rv, confirmation; inhibition, % at 1 µM; 78% of 5,600 active; purified M. tuberculosis FBA, fluorescence read-out; shares compounds with Mtb FBA inh; in the data active = inhibition above about 27%;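 note: 0% = vehicle wells and 100% = reference inhibitor wells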
GDH-TPI counter-2 – GDH-TPI coupling enzyme inhibitors, artefact control for M. tuberculosis FBA inhibitor project, biochemical, fluorescence, high throughput | AID 652141, 2013 | inhibition, % at 1 µM | shares compounds with Mtb FBA inh | 81% of 5,600 active | GDH-TPI coupled enzyme counterscreen; in the data active = inhibition above about 10%
GDH-TPI dose – GDH-TPI coupling enzyme inhibitors, dose response, artefact control for M. tuberculosis FBA inhibitor project, biochemical, fluorescence, IC50. shares compounds with Mtb FBA inh. GDH-TPI coupled enzyme assay, artifact counterscreen. IC50, µM. 79% of 170 active. AID 652145, 2013; call rule not given here
* hit, by the source's call; x = no result given; + = active, no number. Hits are enriched below; roughly 4.2% of the tested compounds scored in any of these assays. Cut-off read from the data, not from the text of the source, unless noted: active = inhibition above about 30%; inactive = the rest.

SMILES	CCHF vOTU inh	Mtb FBA inh	GDH-TPI counter-1	RecA intein inh	Mtb FBA confirm	GDH-TPI counter-2	others
CCc1nc2c(OCc3ccc(Cl)cc3Cl)cccn2c1N(C=O)Cc1ccc(OC)cc1	9	0	6	x	x	x
O=C(Nc1ccc(NS(=O)(=O)c2ccc([N+](=O)[O-])cc2)cc1)c1ccco1	-3	-2	6	2	x	x
CC[C@@H]1C(c2cccc(Cl)c2)=NN(c2ccc(Br)cc2)[C@H]1C(=O)N1CCOC1=O	x	55*	15	x	60*	43*
CC(=O)OCn1ncc(N2CCOCC2)c(Br)c1=O	9	0	21	0	x	x
CCCNC(=O)c1oc2ccc3c(c2c1C)C(O)CC(C)(C)O3 (centres undefined)	-20	49*	6	-1	3	0
O=C(O)CNS(=O)(=O)c1ccc2c(c1)Cc1cc(S(=O)(=O)NCC(=O)O)ccc1-2	-3	41*	-1	x	-5	-6
COC(=O)C1=CN(c2cccc(Cl)c2)C=C(C(=O)OC)C1c1cccc(OC)c1	0	54*	0	-4	111*	94*
COc1ccccc1N1CCN(C(c2cc3cc(C)ccc3[nH]c2=O)c2nnnn2C2CCCC2)CC1 (centres undefined)	-4	-1	-1	-3	x	x
CN(CCO)C(=O)C1CCN(c2ncc(C(F)(F)F)cc2Cl)CC1	-2	41*	4	1	79*	63*
COc1ccc(C2C=C(C)Nc3ncnn32)cc1 (centres undefined)	-14	36*	8	-5	121*	106*
CCOC(=O)C1=C(C)NC2=C(C(=O)CC(C)(C)C2)C1c1cccc(C)n1 (centres undefined)	-39	37*	-4	-77	174*	159*
C[C@H](O)[C@@H]1C(=O)N2CCc3c([nH]c4ccccc34)[C@@H]2C[C@@H]1N(C)C(=O)Nc1cc(Cl)cc(Cl)c1	-40	30*	19	x	+	+
CC(C)C(=O)OCCCN1CCC2(CCC(c3ccccc3)CC2)C1=O (centres undefined)	11	x	x	x	x	x
O=C(NNC(=O)c1ccncc1)Nc1ccccc1	7	-2	3	x	x	x
Cc1ccc2nc(N/N=C/c3ccccc3F)nc(-c3ccccc3)c2c1	12	52*	15	-1	5	-2
COc1ccc2nc3c(cc2c1)c(NC(=O)C1CCCO1)nn3CC(C)C (centres undefined)	-33	39*	12	-359	-1	-3
CCOC(=O)CNc1c(-c2ccc(Cl)cc2)nc2cnccn12	-159	68*	20	-147	56*	50*
N#Cc1nc(-c2ccco2)oc1N1CCC(Cc2ccccc2)CC1	10	30*	6	8	-2	0
COc1ccc2c(c1)nc(NCCO)n2C	-8	37*	-6	-3	187*	170*
O=C(c1cccc(C(F)(F)F)c1)N1CC[C@H]2[C@H](CCCN2Cc2ccc(F)cc2)C1	5	x	x	x	x	x
O=C(O)c1cn(-c2ccc(F)cc2)c2cc(N3CCNCC3)c(F)cc2c1=O	-4	33*	9	x	170*	136*
COC(=O)c1sc(N)c(C(=O)OC)c1COC(=O)c1c(C)noc1C	5	-2	27	3	x	x
CCN(CC)C(=O)c1sc(NC(=O)c2ccc3c(c2)OCO3)c(C#N)c1C	-1	0	12	1	x	x
Cc1[nH]n(-c2ccccc2)c(=O)c1-c1ccccc1	7	1	5	-6	x	x
Cc1ccccc1SCC(=O)OCC(=O)NCCNC(=O)COC(=O)CSc1ccccc1C	-3	0	-1	2	x	x
SMILES	CCHF vOTU inh	Mtb FBA inh	GDH-TPI counter-1	RecA intein inh	Mtb FBA confirm	GDH-TPI counter-2	others
CCc1ccc(-c2nc3ccc(Br)cc3c(C(=O)O)c2C)s1	-9	38*	18	-1	60*	45*
Cc1[nH]nc2c1C(C1CC=CCC1)C(C#N)=C(N)O2 (centres undefined)	2	2	3	x	x	x
O=C(NCc1cccc2[nH]ccc12)C1CCC(=O)N(CCc2ccc(Cl)cc2)C1 (centres undefined)	16	-2	3	0	x	x
CC(Nc1oc(-c2ccco2)nc1C#N)c1ccccc1 (centres undefined)	-19	49*	13	3	0	-3
CCN(C(=O)c1cc2c(s1)-c1ccccc1OC2)c1cc(OC)ccc1OC	6	2	21	9	x	x
OCCNc1nc(-c2ccccc2)c2cc(Cl)ccc2n1	-48	39*	7	-238	123*	104*
Nc1ccccc1N1C(=O)c2cccc3cccc(c23)C1=O	14	0	4	0	x	x
Cn1c2ccccc2c2c(C(=O)N3CCC4(CC3)OCCO4)cn(C3CCCC3)c(=O)c21	-19	28*	8	-1	58*	47*
COC(=O)C[C@H]1CC[C@H](NC(=O)c2ccc(F)cc2)[C@@H](CO)O1	-3	x	x	x	x	x
CCC(=O)N1CCCC(C)(C(=O)Nc2nccc3ccccc23)C1 (centres undefined)	12	-1	1	x	x	x
c1ccc2c(c1)Oc1cccc3cccc-2c13	1	28*	13	5	86*	81*
O=c1oc(-c2cccs2)nc2ccccc12	6	-9	17	17	x	x
COc1ccc(-c2nc(CCl)cs2)cc1OC	-8	72*	6	1	91*	81*
Cc1cc(N2CCN(C)CC2)n2cc(-c3ccc(F)cc3)nc2n1	-59	69*	17	0	41*	37*
CCOC(=O)CC1C(=O)NCCN1C(=S)NC(=O)c1ccc(C)c(Br)c1 (centres undefined)	16	0	-2	x	x	x
N#Cc1ccc(-c2ccc(OCC(O)CN3CCOCC3)cc2)cc1 (centres undefined)	1	40*	-5	2	4	-1
C(=C\c1ccco1)/C1=NN(c2ccccc2)C(c2ccco2)C1 (centres undefined)	x	40*	12	-193	+	+
N#Cc1nc(-c2ccc(Cl)cc2)oc1NCc1cccc2c1OCO2	-3	27*	-4	0	110*	89*
CCOC(=O)Cc1nc(N2CCN(Cc3cccc4c3OCO4)CC2)c2c(C)c(C(=O)OCC)sc2n1	3	x	x	x	x	x

Source: PubChem BioAssay (several laboratories)
